Source: PubChem BioAssay
Active and inactive are the calls of the source.

How the values were obtained:
[1] = compounds binding Alexa647 anti-His antibody – biochemical, small-molecule microarray, 635 nm fluorescence, artefact control for SMM control protein annotation, primary screen (AID 1128); conditions: higher = more signal;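 further: score merges feature fluorescence with signal-to-noise for each printed compound spot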
[2] = tested on: Human papillomavirus type 1a E7 protein (residues 1-88); experiment: HPV1a E7 small-molecule binders, primary screen, biochemical, small-molecule microarray, residues 1-88, 635 nm (AID 1129); conditions: small-molecule microarray binding, fluorescence 635 nm; higher = more signal
[3] = molecular target: Focal adhesion kinase 1 (Homo sapiens) (UniProt Q05397); experiment: PTK2 protein binding on printed compound slides – biochemical, small-molecule microarray, 635/667 nm fluorescence, BSA, DTT, primary screen (AID 1130); conditions: 635 nm fluorescence, higher = more signal;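 further: composite of spot emission at 667 nm and signal to noise over triplicate slides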
Sequence of Focal adhesion kinase 1 (Homo sapiens) (Q05397 whole entry, looked up): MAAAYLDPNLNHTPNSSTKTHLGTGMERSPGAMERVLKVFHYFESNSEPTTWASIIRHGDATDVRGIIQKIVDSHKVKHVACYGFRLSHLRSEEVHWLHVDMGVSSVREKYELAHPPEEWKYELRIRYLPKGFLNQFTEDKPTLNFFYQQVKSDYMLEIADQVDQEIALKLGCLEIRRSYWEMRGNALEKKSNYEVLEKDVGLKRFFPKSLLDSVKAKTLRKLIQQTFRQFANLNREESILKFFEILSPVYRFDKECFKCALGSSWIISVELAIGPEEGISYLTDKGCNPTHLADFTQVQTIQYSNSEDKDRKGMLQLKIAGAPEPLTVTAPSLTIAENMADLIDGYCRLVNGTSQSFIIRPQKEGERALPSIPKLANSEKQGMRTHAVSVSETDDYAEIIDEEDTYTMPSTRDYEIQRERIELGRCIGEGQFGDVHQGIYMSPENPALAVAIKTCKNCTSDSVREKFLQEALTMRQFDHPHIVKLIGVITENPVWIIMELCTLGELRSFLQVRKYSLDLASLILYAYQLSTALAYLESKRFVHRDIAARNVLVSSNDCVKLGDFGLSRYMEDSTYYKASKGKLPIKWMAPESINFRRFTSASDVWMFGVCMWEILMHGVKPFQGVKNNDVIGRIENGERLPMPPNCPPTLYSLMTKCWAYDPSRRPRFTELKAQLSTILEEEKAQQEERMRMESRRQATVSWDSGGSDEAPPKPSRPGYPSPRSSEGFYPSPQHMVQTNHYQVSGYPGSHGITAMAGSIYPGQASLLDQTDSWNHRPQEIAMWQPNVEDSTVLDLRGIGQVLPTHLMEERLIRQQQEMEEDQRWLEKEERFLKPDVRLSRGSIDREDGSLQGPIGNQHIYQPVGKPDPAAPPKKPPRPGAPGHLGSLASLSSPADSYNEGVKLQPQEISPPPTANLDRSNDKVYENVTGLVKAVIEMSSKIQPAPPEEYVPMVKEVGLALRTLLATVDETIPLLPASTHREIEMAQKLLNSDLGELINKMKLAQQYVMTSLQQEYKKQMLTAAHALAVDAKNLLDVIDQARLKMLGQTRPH

[4] = tested on: Fibrinogen (Alexa647-labelled); experiment: Alexa647-fibrinogen binding to printed small molecules – biochemical, small-molecule microarray, 635/667 nm fluorescence, artefact control for SMM control-protein annotation, profiling panel (AID 1131); conditions: fibrinogen-A647 binding fluorescence, higher = more signal;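 further: z-score merges 667 nm fluorescence with per-spot signal-to-noise over triplicate slides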
[5] = molecular target: Follistatin (Homo sapiens) (UniProt P19883); experiment: FST protein binding to printed compounds – biochemical, small-molecule microarray, 635/667 nm fluorescence, primary screen (AID 1132); conditions: 635 nm fluorescence, higher = more signal
Sequence of Follistatin (Homo sapiens) (P19883 whole entry, looked up): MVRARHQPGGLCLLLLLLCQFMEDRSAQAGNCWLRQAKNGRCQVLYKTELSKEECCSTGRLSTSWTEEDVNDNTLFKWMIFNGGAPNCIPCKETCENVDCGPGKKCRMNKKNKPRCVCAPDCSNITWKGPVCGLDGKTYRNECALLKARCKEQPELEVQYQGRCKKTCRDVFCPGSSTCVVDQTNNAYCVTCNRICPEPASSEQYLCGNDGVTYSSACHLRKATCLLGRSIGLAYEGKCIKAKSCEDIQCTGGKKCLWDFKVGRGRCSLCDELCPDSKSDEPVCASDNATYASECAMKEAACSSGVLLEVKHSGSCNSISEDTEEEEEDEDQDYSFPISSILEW

[6] = molecular target: Fibroblast growth factor 2 (Homo sapiens) (UniProt P09038); experiment: basic fibroblast growth factor binding to printed compounds – biochemical, small-molecule microarray, 635/667 nm fluorescence, primary screen (AID 1133); conditions: FGF2, fluorescence 635/667, higher = more signal
Sequence of Fibroblast growth factor 2 (Homo sapiens) (P09038 whole entry, looked up): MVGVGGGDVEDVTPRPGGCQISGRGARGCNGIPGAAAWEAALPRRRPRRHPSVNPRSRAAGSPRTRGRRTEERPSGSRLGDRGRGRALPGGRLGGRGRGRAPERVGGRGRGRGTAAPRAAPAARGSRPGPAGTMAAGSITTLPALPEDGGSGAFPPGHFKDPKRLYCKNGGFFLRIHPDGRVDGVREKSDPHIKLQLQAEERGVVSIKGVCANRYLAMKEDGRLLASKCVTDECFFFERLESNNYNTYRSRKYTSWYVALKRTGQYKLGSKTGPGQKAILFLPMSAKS

[7] = JC-1 mitochondrial potential readout, lung cancer cells – cell-based, A549, JC-1 fluorescence, basal, 24 h, 100 nL, profiling panel (AID 1138); conditions: higher = more signal;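 further: A549 lung adenocarcinoma cells under basal conditions with no added stimulus; test concentration not given here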
[8] = tested on: Lefty1; experiment: Lefty1 protein binding to printed compounds – biochemical, small-molecule microarray, 635/667 nm fluorescence, primary screen (AID 1139); conditions: fluorescence 635/667, higher = more signal
[9] = tested on: wheat germ agglutinin (Triticum aestivum), Alexa647-labelled; experiment: Alexa647-WGA lectin binding to printed small molecules – biochemical, small-molecule microarray, 635/667 nm fluorescence, artefact control for SMM control-protein annotation, profiling panel (AID 1140); conditions: WGA-A647 binding, 635 nm fluorescence, higher = more signal;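 further: score merges 667 nm feature emission with signal to noise over triplicate slides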
[10] = molecular target: Luciferin 4-monooxygenase (Photinus pyralis) (UniProt P08659); experiment: inhibition of purified Photinus pyralis luciferase – biochemical, luminescence, purified enzyme, 2006 set, primary screen (AID 1141); conditions: purified firefly luciferase, SteadyGlo luminescence, 30 min; higher = more signal, called active from +8 up or from −8 down;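 further: cell-free assay with purified firefly luciferase at 100 ng per well in PBS; test concentration not given here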
Sequence of Luciferin 4-monooxygenase (Photinus pyralis) (P08659 whole entry, looked up): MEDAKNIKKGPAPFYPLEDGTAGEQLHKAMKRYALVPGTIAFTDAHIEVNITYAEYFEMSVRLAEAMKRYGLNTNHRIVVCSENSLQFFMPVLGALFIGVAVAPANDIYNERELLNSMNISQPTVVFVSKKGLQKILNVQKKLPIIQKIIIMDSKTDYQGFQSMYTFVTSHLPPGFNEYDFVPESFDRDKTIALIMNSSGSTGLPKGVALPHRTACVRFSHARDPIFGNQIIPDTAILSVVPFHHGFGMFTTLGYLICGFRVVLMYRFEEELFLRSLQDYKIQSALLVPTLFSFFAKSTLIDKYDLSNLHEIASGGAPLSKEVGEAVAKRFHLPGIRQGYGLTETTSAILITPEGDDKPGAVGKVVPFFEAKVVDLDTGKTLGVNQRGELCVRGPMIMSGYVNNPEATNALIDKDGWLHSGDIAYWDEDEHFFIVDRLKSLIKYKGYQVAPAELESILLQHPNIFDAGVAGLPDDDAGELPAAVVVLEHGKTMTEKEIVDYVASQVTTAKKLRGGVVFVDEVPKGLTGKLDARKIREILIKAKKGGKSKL

| Compound | composite z-score [1] | composite z-score [2] | composite z-score [3] | composite z-score [4] | composite z-score [5] | composite z-score [6] | z-score [7] | composite z-score [8] | composite z-score [9] | z-score [10] |
| --- | --- | --- | --- | --- | --- | --- | --- | --- | --- | --- |
| O=C1OCC=C[C@H]2OC34C=CCN(Cn5nnc6ccccc65)C(=O)[C@H]3N(CCCCCCO)C(=O)[C@@H]4[C@@H]12 (stereo not given in full) | 1.42 | -0.238 | 0.058 | -1.49 | -0.982 | -0.525 | 0.421 | -0.835 | -0.544 | -0.283 (inactive) |
| O=C(O)[C@H](Cc1ccccc1)n1cc(-c2ccccn2)nn1 | 0.908 | 0.585 | 0.19 | 0.919 | 0.676 | 0.0069 | -0.47 | 0.5 | 0.425 | 1.01 (inactive) |
| C=CC[C@@H](OC(=O)Nc1ccc(OC)cc1)c1ccc(OCCO)cc1 | -0.662 | -0.646 | -0.676 | -3 | -0.787 | -1.6 | -0.371 | -0.999 | -0.262 | -5.18 (inactive) |
| C=CCOC(=O)[C@@H]1[C@H]2C(=O)O[C@H](c3ccccc3)[C@H](c3ccccc3)N2[C@H](c2ccc(OCCOC(=O)[C@H]3C[C@H]4C(=O)N[C@@H](CCCCN(C)C)C(=O)N4[C@H]3c3cccc(OCCO)c3)cc2)[C@@]12C(=O)Nc1ccc(I)cc12 | 2.94 | 1.17 | 0.319 | 0.758 | 1.48 | 1.59 | -0.717 | 1.49 | 0.768 | -0.517 (inactive) |
| CC(C)OC(=O)CC(=O)CC(O)c1cccc(C#N)c1 (stereo not given) | 0.797 | 0.828 | 0.763 | 0.974 | 0.102 | -0.51 | 0.67 | -0.0714 | 0.841 | 1.2 (inactive) |
| COc1ccc(C(O)C2C=CC3C(=O)N(c4ccccc4)C(=O)C3N2Nc2ccccc2)cc1OCc1ccccc1 (stereo not given) | 0.621 | 1.24 | 0.315 | 0.942 | 1.22 | -0.132 | -0.0208 | 0.788 | 1.22 | -0.414 (inactive) |
| CC(C)C(O)C1C=CC2C(=O)N(C)C(=O)C2N1N(c1ccccc1)c1ccccc1 (stereo not given) | 0.545 | -0.735 | 0.523 | 0.597 | -0.0394 | -0.926 | 0.953 | -0.852 | 0.357 | 0.734 (inactive) |
| [N-]=[N+]=Nc1ccccc1C[C@]1(C(=O)NCc2ccccc2)N=C(c2ccc(OCCCO)cc2)O[C@H]1c1ccccc1 | 1.93 | 1.24 | 0.0541 | 0.998 | 1.13 | 0.0124 | 0.482 | 0.0213 | 1.12 | -1.34 (inactive) |
| O=C1c2ccccc2[C@](Cc2ccccc2I)(C(=O)NCc2ccccc2)[C@H](c2ccc(CO)cc2)N1C1CCCCC1 | 2.68 | 1.2 | 0.699 | 0.945 | 1.54 | 1.93 | -0.0853 | 1.42 | 1.04 | -0.0828 (inactive) |
| CC(C)(C)OC(=O)CC[C@]1(C(=O)N2CCOCC2)N=C(c2ccc(OCCCO)cc2)O[C@H]1c1ccccc1 | 1.9 | 0.645 | 0.407 | 0.886 | 0.825 | 0.858 | 2.23 | 0.398 | 0.298 | -1.99 (inactive) |
| O=C1C[C@]2(c3ccc([N+](=O)[O-])cc3)C(=O)N(Cc3ccccc3)c3cc(CO)ccc3[C@H]2N1CC12CC3CC(CC(C3)C1)C2 | -1.43 | -0.835 | -0.536 | -1.28 | -1.06 | -0.653 | -0.0834 | -1.17 | -0.786 | -0.271 (inactive) |
| COC(=O)C(CC#Cc1ccc2c(c1)[C@]1(C(=O)N2)[C@H](C(=O)O)[C@H]2C(=O)O[C@H](c3ccccc3)[C@H](c3ccccc3)N2[C@@H]1c1ccccc1OCCO)C(=O)OC | 2.8 | 1.24 | 0.712 | 0.95 | 1.18 | 0.838 | -1.01 | 0.976 | 1.18 | -3.09 (inactive) |
| COC(=O)[C@@]1(Cc2ccccc2)[C@H]2c3cc(C(=O)N4CCCC4)[nH]c3C[C@H]2CN1C(=O)c1ccccc1 | 0.886 | -0.0205 | 1.24 | 0.664 | -0.382 | -0.757 | 0.709 | -0.826 | -0.129 | 1.18 (inactive) |
| CN(C)CCCN1C(=O)[C@@]2(c3ccc([N+](=O)[O-])cc3)CC(=O)N(CC34CC5CC(CC(C5)C3)C4)[C@@H]2c2ccc(CO)cc21 | 1.98 | -0.0813 | -0.117 | 0.926 | 0.203 | -0.112 | 1.72 | 0.13 | 0.354 | -0.701 (inactive) |
| C=C[C@@H](COC(C)=O)NS(=O)(=O)c1ccc(Br)cc1 | 0.188 | 0.374 | 0.0776 | 0.156 | 0.635 | 0.617 | -0.367 | 0.283 | 0.428 | -0.823 (inactive) |
| C[C@@H](OCc1ccccc1)C1NC(=O)[C@@]23C(=O)N[C@@H](Cc4ccccc4)C2[C@H](C)[C@@]2(C)O[C@H]2C3/C=C/C/C=C\CNC(=O)CNC1=O (stereo not given in full) | 0.413 | -0.668 | 0.193 | -2.57 | -0.237 | -0.113 | -0.777 | -0.339 | -1.08 | 0.196 (inactive) |
| C=CCNC(=O)[C@@H]1[C@H]2C(=O)O[C@H](c3ccccc3)[C@H](c3ccccc3)N2[C@H](c2ccccc2OCCO)[C@@]12C(=O)N(C(=O)OCCOC)c1ccc(C#CC3=CCCCC3)cc12 | 1.66 | 1.19 | 0.636 | 0.682 | 1.01 | 1.43 | -0.663 | 0.949 | 0.762 | -1.53 (inactive) |
